Out of some 69,000 compounds screened, about 1,000 (1.4%) showed an effect of 50% or more. The full list was thinned out, with strong results kept by preference.
Test system: Leishmania donovani
Test: Leishmania intramacrophage assay
Format: functional, organism-based
Parameters: scale not given: in the data most compounds retested in dose-response had high values

For `CO[C@H]1CCN(Cc2ccoc2)C[C@@H]1Cc1ccccc1.O=C(O)C(F)(F)F`, the “Percent Effect” value (30.3 µM, […]) was 25.61%.
With `COc1c(C)cnc(CSc2nnc(NC3CC3)s2)c1C` the “Percent Effect” value (30.3 µM, […]) was 13.54%.
For `O=C(NCC(=O)N1CCCC(c2ccccc2)CC1)c1ccoc1` (centres undefined), the “Percent Effect” value (30 µM) was 24.45%.
With `O=C([C@H]1CCCO1)N1CCc2ncc(CN3CCOCC3)n2CC1` the “Percent Effect” value (30.3 µM, […]) was 32.4%.
With `Cc1cnn(CC(C)NCc2ccc(OCC(N)=O)cc2)c1` (centres undefined) the “Percent Effect” value (30 µM) was 8.68%.
With `Cc1ccc2[nH]c(CN3CC[C@@H](N4CCN(C)CC4)[C@H](O)C3)c(C)c2c1` the “Percent Effect” value (30.3 µM, […]) was 23.41%.
`Cc1c(CN2CC[C@@H](N3CCC(O)CC3)[C@H](O)C2)[nH]c2ccc(F)cc12` was tested, and the “Percent Effect” value (30.3 µM, […]) was 26.65%.
`Cc1c(CN2CC[C@@H](N3CCC(O)CC3)[C@H](O)C2)[nH]c2ccc(Cl)cc12` was tested, and the “Percent Effect” value (30.3 µM, […]) was 82.7%.
With `O=C(c1ccc(S(=O)(=O)NCc2ccon2)cc1)N1CCOCC1` the “Percent Effect” value (30.3 µM, […]) was 0.2735%.
`CCOc1ccc(-c2c(-c3ccccc3)ncn2C2CCNC2)cn1` (centres undefined) was tested, and the “Percent Effect” value (30.3 µM, […]) was 76.3%.
`Oc1ccc(-c2c(-c3ccccc3)ncn2C2CCNC2)cc1` (centres undefined) was tested, and the “Percent Effect” value (30.3 µM, […]) was -26.99%.
`Cc1nc[nH]c1-c1c(-c2ccccc2)ncn1C1CCNC1` (centres undefined) was tested, and the “Percent Effect” value (30.3 µM, […]) was -1.128%.
In the case of `Cc1nc(C)n(CC2CCCN(c3ncnc4[nH]ccc34)C2)n1` (centres undefined), the “Percent Effect” value (30 µM, 30.03 µM) is reported as 52.77%.
For `CCc1nc(CN2CCCN(c3ncnc4ccsc34)CC2)no1`, the “Percent Effect” value (30.3 µM, […]) was 27.83%.
With `Cc1nc(C)n(CC2CN(c3ncnc4[nH]ccc34)CCO2)n1` (centres undefined) the “Percent Effect” value (30 µM, 30.03 µM) was -5.028%.
In the case of `Cc1nc(C)n(CC2CCCN(c3ncnc4c3CCC4)C2)n1` (centres undefined), the “Percent Effect” value (30 µM, 30.03 µM) is reported as 28.07%.
With `Cc1nc(C)n(CC2CCCN(c3ncnc4sccc34)C2)n1` (centres undefined) the “Percent Effect” value (30 µM, 30.03 µM) was -10.34%.
`Cc1nc(CN2CCN(c3ncnc4ccccc34)CC2)no1` was tested, and the “Percent Effect” value (30.3 µM, […]) was 19.7%.
For `Cc1nc(C)n(CC2CCCN(c3ncnc4ccsc34)C2)n1` (centres undefined), the “Percent Effect” value (30 µM, 30.03 µM) was 35.24%.
In the case of `CCc1nc(CN2CCCN(c3ncnc4ccccc34)CC2)no1`, the “Percent Effect” value (30 µM, 30.03 µM) is reported as 55.68%.
With `Cc1nc(C)n(CC2CCCN(c3ncnc4ccccc34)C2)n1` (centres undefined) the “Percent Effect” value (30 µM) was 54.57%.
`COCC1CN(C(=O)COc2ccccc2C)Cc2ncn(C)c21.O=C(O)C(F)(F)F` (centres undefined) was tested, and the “Percent Effect” value (30.3 µM, […]) was 12.02%.
`Cc1ccc(CN2CCn3c(COc4cccnc4)cnc3C2C)o1.O=C(O)C(F)(F)F.O=C(O)C(F)(F)F` (centres undefined) was tested, and the “Percent Effect” value (30.3 µM, […]) was -4.64%.
`CCCn1cc(C(=O)N[C@H]2CC[C@H](n3cnnc3)CC2)c(C)n1` was tested, and the “Percent Effect” value (30.3 µM, […]) was 11.19%.
In the case of `O=C(O)C(F)(F)F.O=S(=O)(c1cccs1)N1CC[C@H]2[C@H]1CCN2c1ncccn1`, the “Percent Effect” value (30.3 µM, […]) is reported as -1.813%.
With `Cc1ccc(CN2C[C@@H]3CN(CC4CCOCC4)CCO[C@@H]3C2)s1.O=C(O)C(F)(F)F.O=C(O)C(F)(F)F` the “Percent Effect” value (30.3 µM, […]) was 24.65%.
`Cc1csc(CN2C[C@@H]3CN(CC4CCOCC4)CCO[C@@H]3C2)n1` was tested, and the “Percent Effect” value (30.3 µM, […]) was 53.9%.
With `Cc1csc(CN2C[C@@H]3CN(S(C)(=O)=O)CCO[C@@H]3C2)n1` the “Percent Effect” value (30.3 µM, […]) was 20.2%.
With `Cc1nc(C(=O)N2CCCC2c2cncc(CN3CCCC3)n2)co1` (centres undefined) the “Percent Effect” value (30.3 µM, […]) was 16.43%.
For `COc1ccc(CC(=O)N2CCCC(n3nc(C)cc3C)C2)cc1F` (centres undefined), the “Percent Effect” value (30 µM) was 18.37%.
With `Cc1[nH]/c(=N\C(=O)c2csc(NC3CCCC3)n2)sc1C` the “Percent Effect” value (30.3 µM, […]) was 100.1%.
For `CC(C)CNc1nc(C(=O)/N=c2\[nH]nc(C(C)(C)C)s2)cs1`, the “Percent Effect” value (30 µM, 30.03 µM) was -9.293%.
With `CCN(CC)C(=O)CCCNC(=O)c1csc(NC2CC2)n1` the “Percent Effect” value (30.3 µM, […]) was -2.373%.
`Cc1cs/c(=N/C(=O)c2csc(NCC(C)C)n2)[nH]1` was tested, and the “Percent Effect” value (30.3 µM, […]) was 8.971%.
For `Cc1[nH]/c(=N\C(=O)c2csc(NC3CC3)n2)sc1C`, the “Percent Effect” value (30 µM, 30.03 µM) was 70.25%.
In the case of `CC(C)(C)[S+]([O-])CCNC(=O)c1csc(NC2CC2)n1` (centres undefined), the “Percent Effect” value (30.3 µM, […]) is reported as -31.46%.
With `Cc1[nH]/c(=N\C(=O)c2csc(NCC(C)C)n2)sc1C` the “Percent Effect” value (30 µM, 30.03 µM) was 87.72%.
In the case of `CN1CCN(C(=O)CCc2cc(Br)cs2)CC1`, the “Percent Effect” value (30.3 µM, […]) is reported as 1.944%.
For `O=C(Cc1ccsc1)N1CCN(CC2CC2)c2ncccc2C1.O=C(O)C(F)(F)F`, the “Percent Effect” value (30.3 µM, […]) was 13.41%.
In the case of `CC(C)c1cc(C(F)(F)F)n2nc(C3CCN(S(C)(=O)=O)C3)cc2n1` (centres undefined), the “Percent Effect” value (30.3 µM, […]) is reported as 14.63%.
For `COc1ccc2[nH]cc(C(=O)N3C[C@@H](O)[C@H](N4CCOCC4)C3)c2c1`, the “Percent Effect” value (30.3 µM, […]) was 10.77%.
`COc1ccccc1OCc1cc(C(=O)N2CCOCC2CO)n[nH]1` (centres undefined) was tested, and the “Percent Effect” value (30.3 µM, […]) was 28.86%.
For `CCc1ccc(CN(Cc2ccccc2)CC(C)CO)nc1` (centres undefined), the “Percent Effect” value (30.3 µM, […]) was 7.862%.
For `CC(C)OCCN1CCN(C(C)c2nc(C3CC3)no2)CC1` (centres undefined), the “Percent Effect” value (30 µM) was 6.668%.
For `CC(c1nc(C2CC2)no1)N1CCN(CCS(C)(=O)=O)CC1` (centres undefined), the “Percent Effect” value (30.3 µM, […]) was 50.3%.
With `COCCN1CCN(C(C)c2nc(C3CC3)no2)CC1` (centres undefined) the “Percent Effect” value (30 µM) was -7.952%.
With `Clc1snnc1CN1CCN(c2nccs2)CC1` the “Percent Effect” value (30.3 µM, […]) was -11.24%.
With `COc1ccccc1CC(C)CC(=O)N(C)Cc1cc(C)on1` (centres undefined) the “Percent Effect” value (30.3 µM, […]) was 6.655%.
In the case of `COc1ccccc1CC(=O)NS(C)(=O)=O`, the “Percent Effect” value (30 µM, 30.03 µM) is reported as 11.96%.
With `CCC(CC(=O)NS(=O)(=O)C(C)C)c1ccccc1` (centres undefined) the “Percent Effect” value (30.3 µM, […]) was -1.743%.
In the case of `COc1ccccc1CC(C)CC(=O)NC(C)C` (centres undefined), the “Percent Effect” value (30.3 µM, […]) is reported as 59.88%.
In the case of `COc1ccccc1CC(C)CC(=O)NS(=O)(=O)C(C)C` (centres undefined), the “Percent Effect” value (30.3 µM, […]) is reported as 63.27%.
In the case of `COc1ccccc1CC(C)CC(=O)O` (centres undefined), the “Percent Effect” value (30.3 µM, […]) is reported as 41.22%.
For `Cc1cc(NC(=O)NCC(c2ccccc2)N2CCOCC2)n(C)n1` (centres undefined), the “Percent Effect” value (30 µM) was 18.5%.
With `C1CC(CN2CCO[C@H]3[C@H](OCC4CC4)CC[C@@H]32)CCO1.O=C(O)C(F)(F)F` the “Percent Effect” value (30 µM, 30.03 µM) was 5.211%.
For `Cc1ccc(NC(=O)CC2Cn3ncnc3NC2=O)cc1C` (centres undefined), the “Percent Effect” value (30.3 µM, […]) was 22.77%.
With `CN1CCOCC12CCN(c1ccc(C#N)cc1)CC2.O=C(O)C(F)(F)F` the “Percent Effect” value (30.3 µM, […]) was 14.66%.
For `COc1ccc(C2CCCN2C(=O)c2csc(NC(C)=O)n2)cc1` (centres undefined), the “Percent Effect” value (30 µM, 30.03 µM) was 22.16%.
For `Cc1cc(C(=O)NCCc2nc3c(s2)CCCC3)n(C)n1`, the “Percent Effect” value (30.3 µM, […]) was 29.87%.
`O=C1CCc2cc(-c3csc(CCN4CCOC4=O)n3)c(F)cc2N1` was tested, and the “Percent Effect” value (30.3 µM, […]) was -11.05%.
With `CC(C)c1nc(C2CCCN(C(=O)c3ccc4c(c3)COC4)C2)no1` (centres undefined) the “Percent Effect” value (30 µM) was 33.04%.
For `CC(C)C(=O)N1CCC12CCCN(C(=O)c1ccccc1)C2` (centres undefined), the “Percent Effect” value (30.3 µM, […]) was 9.102%.
For `Cc1occc1CNC(=O)C1(C)CCCN(C(=O)c2ccccc2)C1` (centres undefined), the “Percent Effect” value (30.3 µM, […]) was 52.94%.
For `Cc1occc1CNC(=O)C1(C)CCCN1C(=O)c1ccccc1` (centres undefined), the “Percent Effect” value (30.3 µM, […]) was -78.28%.

From ChEMBL document CHEMBL3988442, “University of Dundee, Small-Polar-MMV Screening Library” (2021)
